Experiment [1] deals with Plasmodium falciparum Sir2 (PF13_0152, Sir2A). The experiment is described as follows: pfSir2 binders on small-molecule microarrays, primary screen, biochemical, small-molecule microarray, 635 nm fluorescence (AID 1098).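 Note: score merges spot fluorescence intensity with its signal-to-noise ratio.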 As to conditions: small-molecule microarray binding, fluorescence 635 nm; higher = more signal.
A short description of experiment [2]: small-molecule microarray binders of probe aDKK1, primary screen, biochemical, biotinylated probe, 635/667 nm fluorescence (AID 1099).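 Note: score merges 667nm spot fluorescence with signal to noise across triplicate slides.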 The note with it: higher = more signal.
Experiment [3] is described as follows: small-molecule microarray binders of probe aCHRDL2, primary screen, biochemical, biotinylated probe, 635/667 nm fluorescence (AID 1100). As to conditions: higher = more signal.
Experiment [4] in a line: splicing luciferase reporter signal modulators, primary screen, spliceosome inhibition project, cell-based, HEK293, splice +/- reporter (AID 1101).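 Note: HEK293 cells carrying a splicing-competent luciferase reporter gene; test concentration not given here.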 As to conditions: luminescence, 24 h, higher = more signal, called active from +8 up or from −8 down. (In general: A reporter such as luciferase makes a cellular process visible.)
Experiment [5] has as its target Fibroblast growth factor 10 (Homo sapiens) (UniProt O15520). The experiment is described as follows: FGF10 binders on small-molecule microarrays, primary screen, biochemical, small-molecule microarray, 635 nm fluorescence (AID 1102). As to conditions: FGF10 binding, fluorescence 635 nm, higher = more signal.
Experiment [6] deals with glycogen synthase kinase-3 (GSK3A per assay name; protocol says GSK3B). The experiment is described as follows: GSK3 binders on small-molecule microarrays, primary screen, biochemical, small-molecule microarray, 635 nm fluorescence, GSK3A (AID 1103). Note: the record names both GSK3A and GSK3B. The note with it: small-molecule microarray binding, fluorescence 635 nm; higher = more signal.
The target in experiment [7] is Epidermal growth factor receptor (Homo sapiens) (UniProt P00533). The experiment is described as follows: EGFR binders on small-molecule microarrays, primary screen, biochemical, small-molecule microarray, 635 nm fluorescence (AID 1104).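 Note: score merges 667 nm emission intensity with spot signal to noise over triplicate slides.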 As to conditions: EGFR binding, higher = more signal.
For experiment [8], the target named is Follistatin-related protein 3 (Homo sapiens) (UniProt O95633). The experiment is described as follows: FSTL3 binders on small-molecule microarrays, primary screen, biochemical, small-molecule microarray, 635 nm fluorescence (AID 1105).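 Note: score merges emission near 667 nm and signal to noise per printed spot across three slides.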 The note with it: FSTL3 binding, higher = more signal.
The target of experiment [9] is Dickkopf-related protein 1 (Homo sapiens) (UniProt O94907). The experiment is described as follows: DKK1 binders on small-molecule microarrays, primary screen, biochemical, small-molecule microarray, 635 nm fluorescence scan (AID 1106).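 Note: score merges emission near 667 nm with signal to noise over three replicate slides.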 The note with it: DKK1 binding, higher = more signal.
In experiment [10] the test system is Inhibin beta A chain (activin A). The experiment is described as follows: INHBA (activin A) binders on microarrays, primary screen, biochemical, small-molecule microarray, 635 nm fluorescence scan (AID 1107).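 Note: mouse activin A protein probed at 4.33 µg/mL on printed slides; score merges bound-protein fluorescence near 667 nm with spot signal-to-noise.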 The note with it: small-molecule microarray binding, higher = more signal.
Experiment [11] concerns Human papillomavirus type 1a protein E7 (residues 44-93). The experiment is described as follows: HPV1a E7 fragment binders on microarrays, primary screen, biochemical, small-molecule microarray, residues 44-93, 635 nm fluorescence (AID 1108).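 Note: E7 fragment applied at 1 µg/mL in TBST for 1 h at 4 C; score combines spot fluorescence with its signal to noise ratio.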 The note with it: small-molecule microarray binding, fluorescence 635 nm; higher = more signal.
A short description of experiment [12]: modulators of HCV replicon luciferase signal, primary screen, HCV replication inhibitor project, Huh7 cells, luciferase reporter (AID 1109).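 Note: huh7 hepatoma cells harbouring a luciferase neomycin HCV replicon reporter; luciferase luminescence as measure of HCV replicon replication; test concentration not given here.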 As to conditions: 48 h, higher = more signal. In general terms: Replicon systems follow genome replication, usually without infectious particles.
In experiment [13] the target is Left-right determination factor 2 (Homo sapiens) (UniProt O00292). The experiment is described as follows: LEFTY2 binders on small-molecule microarrays, primary screen, biochemical, small-molecule microarray, 635 nm fluorescence scan (AID 1110). The note with it: LEFTY2 binding, higher = more signal.
Experiment [14] concerns the target Calmodulin-1 (Homo sapiens) (UniProt P0DP23). The experiment is described as follows: CALM1 binders on microarrays, EGTA buffer, profiling panel, biochemical, small-molecule microarray, Cy5-labelled CALM1 (AID 1111).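 Note: labelled calmodulin applied in Tris saline Tween buffer holding calcium plus EGTA and DTT.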 As to conditions: Cy5-CALM1 binding fluorescence, higher = more signal.
Experiment [15] has the same target. The experiment is described as follows: calcium-bound CALM1 binders on microarrays, profiling panel, artefact control for SMM control-protein annotation, biochemical, small-molecule microarray, Cy5-labelled CALM1, plus calcium (AID 1112).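 Note: score merges spot fluorescence with signal to noise from triplicate slides.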 The note with it: Cy5-CALM1 binding fluorescence, higher = more signal.
Experiment [16] can be described thus: small-molecule microarray binders of probe aWnt5a, primary screen, biochemical, biotinylated probe, 635/667 nm fluorescence (AID 1113).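 Note: score merges 667 nm fluorescence intensity with signal-to-noise per printed feature.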 The note with it: higher = more signal.
Experiment [17] can be described thus: small-molecule microarray binders of probe aShh, primary screen, biochemical, biotinylated probe, 635/667 nm fluorescence (AID 1114).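 Note: probe is biotin-labelled aShh protein from a stem cell growth factor screen; measures binding of labelled protein to compounds printed on the slide; score merges feature fluorescence at 667 nm with signal-to-noise.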 The note with it: higher = more signal.
The nature of experiment [18]: small-molecule microarray binders of probe aNog, primary screen, biochemical, biotinylated probe, 635/667 nm fluorescence (AID 1115).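 Note: probe is biotinylated aNog protein used at 0.15 µg/mL for 1 h at 4 C; z-score combines 667 nm fluorescence of each spot with its signal to noise.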 The note with it: higher = more signal.
Experiment [19] addresses Torsin-1A-interacting protein 1 (Homo sapiens) (UniProt Q5JTV8). The experiment is described as follows: LAP1 binders from COS7 cell lysate, primary screen, small-molecule microarray, 635/667 nm fluorescence (AID 1116). The note with it: COS7-hLAP1 lysate binding, 635 nm fluorescence, higher = more signal.
Experiment [20] addresses Alpha-bungarotoxin (Bungarus multicinctus) (UniProt P60615). The experiment is described as follows: alpha-bungarotoxin binders on microarray, profiling panel, artefact control for SMM control protein annotation, biochemical, small-molecule microarray, Alexa647 label, 635/667 nm fluorescence (AID 1117). The note with it: alpha-BTX-A647 binding fluorescence, higher = more signal.

The source made the active and inactive calls.

Chain of Epidermal growth factor receptor (Homo sapiens) (P00533 whole entry, looked up): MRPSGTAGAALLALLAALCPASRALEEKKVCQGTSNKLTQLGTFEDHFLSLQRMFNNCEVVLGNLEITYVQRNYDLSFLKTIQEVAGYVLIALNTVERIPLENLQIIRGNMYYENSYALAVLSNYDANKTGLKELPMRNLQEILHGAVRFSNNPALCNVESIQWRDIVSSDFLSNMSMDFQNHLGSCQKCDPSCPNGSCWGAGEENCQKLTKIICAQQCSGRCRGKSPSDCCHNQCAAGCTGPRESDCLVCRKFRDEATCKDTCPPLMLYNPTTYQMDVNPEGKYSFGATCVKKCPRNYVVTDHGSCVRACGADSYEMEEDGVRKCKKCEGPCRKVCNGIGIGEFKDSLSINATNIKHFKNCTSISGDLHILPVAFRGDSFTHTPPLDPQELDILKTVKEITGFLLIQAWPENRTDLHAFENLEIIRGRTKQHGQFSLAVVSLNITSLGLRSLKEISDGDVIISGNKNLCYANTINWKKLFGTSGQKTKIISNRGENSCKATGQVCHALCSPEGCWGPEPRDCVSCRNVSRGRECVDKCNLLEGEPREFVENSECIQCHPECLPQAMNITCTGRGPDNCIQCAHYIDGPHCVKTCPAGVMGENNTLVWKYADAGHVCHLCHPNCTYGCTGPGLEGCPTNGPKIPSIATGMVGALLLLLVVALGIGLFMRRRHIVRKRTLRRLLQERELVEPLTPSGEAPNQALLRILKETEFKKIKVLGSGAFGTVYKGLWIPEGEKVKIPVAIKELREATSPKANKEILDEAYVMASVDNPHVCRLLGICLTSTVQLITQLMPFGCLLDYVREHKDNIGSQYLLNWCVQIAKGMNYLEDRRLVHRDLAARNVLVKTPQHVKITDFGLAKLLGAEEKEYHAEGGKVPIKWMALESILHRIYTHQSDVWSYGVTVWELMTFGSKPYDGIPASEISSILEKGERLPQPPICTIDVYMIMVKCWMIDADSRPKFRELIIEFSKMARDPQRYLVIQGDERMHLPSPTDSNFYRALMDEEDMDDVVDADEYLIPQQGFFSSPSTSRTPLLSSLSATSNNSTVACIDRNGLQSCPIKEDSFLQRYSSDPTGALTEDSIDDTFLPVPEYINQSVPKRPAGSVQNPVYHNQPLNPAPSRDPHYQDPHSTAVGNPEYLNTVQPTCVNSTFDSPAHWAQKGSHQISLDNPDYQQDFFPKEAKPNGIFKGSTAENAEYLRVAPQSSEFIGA
Chain of Follistatin-related protein 3 (Homo sapiens) (O95633 whole entry, looked up): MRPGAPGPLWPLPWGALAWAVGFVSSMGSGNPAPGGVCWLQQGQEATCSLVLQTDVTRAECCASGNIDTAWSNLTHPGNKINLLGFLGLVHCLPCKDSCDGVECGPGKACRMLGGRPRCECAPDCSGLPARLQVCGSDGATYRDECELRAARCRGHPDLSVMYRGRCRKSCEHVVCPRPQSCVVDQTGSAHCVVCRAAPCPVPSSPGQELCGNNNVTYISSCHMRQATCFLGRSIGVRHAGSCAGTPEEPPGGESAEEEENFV
Chain of Torsin-1A-interacting protein 1 (Homo sapiens) (Q5JTV8 whole entry, looked up): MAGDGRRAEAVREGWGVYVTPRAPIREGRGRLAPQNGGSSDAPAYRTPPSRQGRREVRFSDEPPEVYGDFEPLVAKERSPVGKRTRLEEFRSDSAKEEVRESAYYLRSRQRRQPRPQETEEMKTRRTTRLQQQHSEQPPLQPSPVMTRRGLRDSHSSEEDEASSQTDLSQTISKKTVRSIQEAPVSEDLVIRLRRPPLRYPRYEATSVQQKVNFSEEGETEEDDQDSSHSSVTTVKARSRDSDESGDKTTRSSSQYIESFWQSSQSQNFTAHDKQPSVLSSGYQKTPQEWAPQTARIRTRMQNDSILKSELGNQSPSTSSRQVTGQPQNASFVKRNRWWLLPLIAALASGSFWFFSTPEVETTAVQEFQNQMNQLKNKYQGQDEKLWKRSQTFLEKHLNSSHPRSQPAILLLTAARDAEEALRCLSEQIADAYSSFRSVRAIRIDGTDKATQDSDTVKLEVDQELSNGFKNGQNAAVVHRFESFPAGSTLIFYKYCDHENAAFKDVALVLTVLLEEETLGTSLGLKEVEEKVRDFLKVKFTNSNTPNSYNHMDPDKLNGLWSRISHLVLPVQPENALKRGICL
Chain of Dickkopf-related protein 1 (Homo sapiens) (O94907 whole entry, looked up): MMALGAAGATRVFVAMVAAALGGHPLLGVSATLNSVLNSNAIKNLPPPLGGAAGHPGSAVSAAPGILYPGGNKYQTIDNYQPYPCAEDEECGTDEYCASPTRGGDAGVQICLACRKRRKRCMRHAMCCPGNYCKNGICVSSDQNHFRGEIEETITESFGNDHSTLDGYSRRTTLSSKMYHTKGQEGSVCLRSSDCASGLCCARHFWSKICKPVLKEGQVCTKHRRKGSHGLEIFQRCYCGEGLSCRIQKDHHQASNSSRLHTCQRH
Chain of Alpha-bungarotoxin (Bungarus multicinctus) (P60615 whole entry, looked up): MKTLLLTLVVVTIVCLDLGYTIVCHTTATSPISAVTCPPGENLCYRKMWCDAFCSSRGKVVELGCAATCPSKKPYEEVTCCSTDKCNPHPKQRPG
Chain of Left-right determination factor 2 (Homo sapiens) (O00292 whole entry, looked up): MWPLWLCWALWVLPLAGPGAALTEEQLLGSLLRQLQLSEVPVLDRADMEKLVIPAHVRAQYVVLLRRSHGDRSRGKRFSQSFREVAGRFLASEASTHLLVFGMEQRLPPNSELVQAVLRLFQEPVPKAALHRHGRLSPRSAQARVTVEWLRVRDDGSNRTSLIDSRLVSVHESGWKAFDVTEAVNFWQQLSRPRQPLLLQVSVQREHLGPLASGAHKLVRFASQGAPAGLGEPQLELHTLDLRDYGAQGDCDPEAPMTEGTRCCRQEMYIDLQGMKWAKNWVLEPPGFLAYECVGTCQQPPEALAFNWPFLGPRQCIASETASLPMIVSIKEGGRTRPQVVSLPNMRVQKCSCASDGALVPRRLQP
Chain of Fibroblast growth factor 10 (Homo sapiens) (O15520 whole entry, looked up): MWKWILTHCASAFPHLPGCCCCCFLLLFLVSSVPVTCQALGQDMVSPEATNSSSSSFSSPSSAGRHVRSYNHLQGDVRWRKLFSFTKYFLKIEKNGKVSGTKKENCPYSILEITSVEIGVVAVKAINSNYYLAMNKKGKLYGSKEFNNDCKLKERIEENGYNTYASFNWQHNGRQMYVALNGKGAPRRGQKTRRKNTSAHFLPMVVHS

In the case of `CC(=O)OC[C@H]1O[C@H](CCON=C(C)C)C=C[C@@H]1OC(C)=O`, the composite z-score in experiment [1] was 0.475; in experiment [2], -0.22; in experiment [3] it was 0.116; in experiment [5] it was -0.0068; in [6] it was -0.329; in [7], 0.187. The composite z-score is 0.296 in experiment [8]; 0.41 in experiment [9]; 1.12 in experiment [10]; -0.306 in [11]; 0.304 in experiment [13]; -0.42 in experiment [14]. Further, the composite z-score in experiment [15] is -0.268; in experiment [16], -0.152; in experiment [17] it was -0.0769; in experiment [18], -0.324; in [19], 0.3; in experiment [20], 0.501. The figures for the z-score in experiment [4] and in experiment [12] were 0.384 (inactive) and -0.684, respectively.
In the case of `COc1ccc(-c2cnnc(CCCn3ccnc3-c3ccccc3)n2)cc1`, the composite z-score in [1] is 0.442; in experiment [2] it was 0.0096; in experiment [3], -0.592; in [5], 0.7; in [6], 0.7; in experiment [7], 0.929. Further, the composite z-score in experiment [8] turned out to be 1.37; in [9] it was 1.02; in experiment [10] it was 0.327; in [11], 0.412; in experiment [13] it was 0.774; in experiment [14], 0.212. The composite z-score was -0.686 in experiment [15]; -0.103 in experiment [16]; -0.0769 in experiment [17]; -0.395 in [18]; 0.917 in experiment [19]; 0.587 in experiment [20]. For the same compound, the z-score was -1.04 (inactive) in [4] and -2.57 in [12].
On to `COc1ccc(OC[C@@H]2CC3[C@@H](c4ccc(Br)cc4)[C@H](C)CC[C@H]3C(=O)O2)cc1` (stereo not given in full), for which the composite z-score in experiment [1] is 0.353; in experiment [2], -0.436; in experiment [3] it was -0.727; in experiment [5], 0.638; in [6], -0.274; in experiment [7], 0.885. Moreover, the composite z-score was 0.354 in experiment [8]; 0.827 in [9]; 0.483 in experiment [10]; -0.722 in experiment [11]; 0.418 in experiment [13]; -0.991 in experiment [14]. The composite z-score in experiment [15] is -0.642; in experiment [16] it was -0.158; in experiment [17] it was -0.367; in [18], -0.0003; in experiment [19], 0.308; in experiment [20] it was 0.287. The z-score in experiment [4] is -0.823 (inactive); in experiment [12], -0.312.
In the case of `COC(=O)CC=C[C@@H](C)[C@@H](C=NOC(C)CN1CCCCc2nc(C)c(C)cc21)NS(=O)(=O)c1ccc(C)cc1` (stereo not given in full), the composite z-score in experiment [1] was 0.361; in experiment [2], -0.0704; in experiment [3], 0.0097; in experiment [5], -0.129; in experiment [6], 0.165; in [7] it was 1. The composite z-score is 0.437 in [8]; 0.846 in [9]; 1.15 in experiment [10]; 0.241 in experiment [11]; 0.614 in experiment [13]; -0.344 in experiment [14]. In addition, the composite z-score was -1.27 in [15]; -0.158 in experiment [16]; 0.0144 in experiment [17]; 0.0567 in experiment [18]; 0.0017 in experiment [19]; 0.363 in experiment [20]. Moreover, the z-score in experiment [4] is -0.182 (inactive); in experiment [12], 0.0814.
Take `CO[C@@H](C1CCCCC1)[C@@H](C)[C@H](OCc1cccc(Br)c1)[C@@H](C)CO`: the composite z-score was -0.317 in [1]; -0.359 in experiment [2]; -0.426 in experiment [3]; 0.512 in [5]; -0.314 in [6]; 0.823 in [7]. Further, the composite z-score in experiment [8] is 0.171; in experiment [9] it was 0.385; in [10] it was 0.247; in [11], -0.18; in experiment [13], 0.481; in experiment [14], -0.434. Besides, the composite z-score in experiment [15] is 0.318; in experiment [16], -0.139; in [17], -0.0709; in experiment [18] it was 0.0649; in experiment [19], 0.0682; in [20] it was -0.378. Further, the z-score in experiment [4] is 0.899 (inactive); in [12] it was -1.88.
For `CCOC(=O)CCN1C(=O)[C@H]2[C@H]3[C@H](O)[C@H](O)CC(=NO[C@@H]4O[C@H](CO)[C@@H](O)[C@H](O)[C@H]4O)[C@@H]3CC[C@H]2C1=O`, the composite z-score in experiment [1] was 0.839; in experiment [2] it was -0.188; in experiment [3] it was -0.573; in experiment [5], 1.04; in experiment [6] it was 1.26; in [7], 1.05. The composite z-score in experiment [8] was 1.37; in [9], 1.27; in [10], 0.898; in experiment [11], 1.21; in experiment [13] it was 0.809; in [14], -0.896. In addition, the composite z-score was -1.99 in [15]; -0.0417 in experiment [16]; 0.296 in experiment [17]; -0.0784 in [18]; 0.533 in experiment [19]; 0.844 in [20]. The z-score was -0.104 (inactive) in experiment [4] and 0.891 in [12].

These data come from PubChem BioAssay.
